Measured values: PubChem BioAssay AID1159580 (chemical genetic matrix, 2015)
Values joined by “and” are separate entries in the source; they are usually repeats but may differ in a detail not shown here. Equal values may be shown once. Out of some 5,500 compounds screened, about 2,000 (36%) were called active. Another 18% or so got no clear call; they are omitted. Rule as the data show it: active = normalized growth mostly below about 0.91 (no sharp cut-off); inconclusive = no clear call, values can overlap the other calls; inactive = mostly above about 0.92. This is one part of the list.

Experiment: chemical genetic growth profiling, strain panel (AID 1159580);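 also: tested at 20 µM; growth read once vehicle control cultures reached saturation at 30 °C; 1 = growth at the plate median or of vehicle wells; lower values mean less growth of the strain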
Conditions: S. cerevisiae deletion strains, growth OD

Measured: normalized growth

Nc1nc2ncc(CNc3ccc(C(=O)N[C@@H](CCC(=O)O)C(=O)O)cc3)nc2c(=O)[nH]1
inactive: locus YAL021C, strain ccr4, hits give low values 0.993 | locus YAL026C, strain drs2, hits give low values 1.01 | locus YAL030W, strain snc1, hits give low values 0.998 | locus YBL061C, strain skt5, hits give low values 1 | locus YBR009C, strain hhf1, hits give low values 1.01 | locus YBR021W, strain FUR4, hits give low values 1.04 | locus YBR023C, strain chs3, hits give low values 0.995 | locus YBR171W, strain sec66, hits give low values 0.996 | locus YBR229C, strain ROT2, hits give low values 0.992 | locus YBR231C, strain swc5, hits give low values 0.996 | locus YBR279W, strain paf1, hits give low values 0.996 | locus YCL011C, strain gbp2, hits give low values 1 | locus YCL016C, strain dcc1, hits give low values 0.998 | locus YCL029C, strain bik1, hits give low values 0.976 | locus YCL061C, strain MRC1, hits give low values 0.998 | locus YCL069W, strain vba3, hits give low values 1 | locus YCR088W, strain abp1, hits give low values 1 | locus YDL005C, strain med2, hits give low values 1 | locus YDL035C, strain GPR1, hits give low values 0.995 | locus YDL040C, strain nat1, hits give low values 0.995 | locus YDL074C, strain BRE1, hits give low values 0.993 | locus YDL101C, strain DUN1, hits give low values 0.996 | locus YDL185W, strain tfp1, hits give low values 0.956 | locus YDL192W, strain arf1, hits give low values 0.976 | locus YDR001C, strain nth1, hits give low values 0.997 | locus YDR069C, strain doa4, hits give low values 0.999 | locus YDR101C, strain arx1, hits give low values 0.982 | locus YDR137W, strain rgp1, hits give low values 1.03 | locus YDR159W, strain sac3, hits give low values 1.01 | locus YDR162C, strain NBP2, hits give low values 1.02 | locus YDR195W, strain ref2 0.993 | locus YDR297W, strain sur2, hits give low values 0.997 | locus YDR318W, strain mcm21, hits give low values 0.99 | locus YDR334W, strain swr1, hits give low values 1 | locus YDR335W, strain msn5, hits give low values 0.997 | locus YDR388W, hits give low values 0.976 | locus YDR392W, strain spt3, hits give low values 0.941 | locus YDR502C, strain sam2, hits give low values 0.986 | locus YEL003W, strain gim4, hits give low values 1.01 | locus YEL037C, strain rad23, hits give low values 1 | locus YEL061C, strain CIN8 (second series), hits give low values 1 | locus YEL061C, strain CIN8, hits give low values 0.988 | locus YER015W, strain faa2, hits give low values 1 | locus YER016W, strain bim1, hits give low values 1.01 | locus YER110C, hits give low values 0.952 | locus YER111C, strain swi4, hits give low values 0.985 | locus YER155C, strain BEM2 (second series), hits give low values 1.01 | locus YER155C, strain BEM2, hits give low values 0.986 | locus YER167W, strain BCK2, hits give low values 0.99 | locus YFR010W, strain ubp6, hits give low values 1.01 | locus YGL078C, strain dbp3, hits give low values 0.998 | locus YGL086W, strain mad1, hits give low values 0.968 | locus YGL167C, strain pmr1, hits give low values 1 | locus YGL173C, strain kem1, hits give low values 0.996 | locus YGL227W, strain vid30, hits give low values 0.993 | locus YGL240W, strain doc1, hits give low values 1.02 | locus YGL248W, strain PDE1, hits give low values 1.01 | locus YGL253W, strain hxk2, hits give low values 0.993 | locus YGR078C, strain PAC10, hits give low values 1.03 | locus YGR135W, strain pre9, hits give low values 1 | locus YGR252W, strain gcn5, hits give low values 1.21 | locus YHR013C, strain ard1, hits give low values 1 | locus YHR027C, strain rpn1, hits give low values 1 | locus YHR030C, strain SLT2, hits give low values 0.971 and 1.02 | locus YHR079C, strain IRE1 (second series), hits give low values 0.972 | locus YHR079C, strain IRE1, hits give low values 1.03 | locus YHR094C, strain hxt1, hits give low values 0.989 | locus YHR129C, strain ARP1, hits give low values 0.99 | locus YHR142W, strain chs7, hits give low values 0.989 | locus YHR200W, strain rpn10, hits give low values 0.985 | locus YIL066C, strain RNR3, hits give low values 1 | locus YIL073C, strain SPO22, hits give low values 0.922 | locus YIL125W, strain kgd1, hits give low values 0.94 | locus YIR030C, strain dcg1, hits give low values 0.985 | locus YJL092W, strain hpr5, hits give low values 0.995 | locus YJL095W, strain BCK1 (second series), hits give low values 0.992 | locus YJL095W, strain BCK1, hits give low values 1.05 and 1.02 | locus YJL115W, strain asf1, hits give low values 1 | locus YJL129C, strain trk1, hits give low values 0.993 | locus YJL134W, strain LCB3, hits give low values 0.979 | locus YJL154C, strain vps35, hits give low values 1 | locus YJL164C, strain tpk1, hits give low values 0.994 | locus YJL166W, strain qcr8, hits give low values 0.995 | locus YJL168C, strain set2, hits give low values 1.01 | locus YJL187C, strain SWE1 (second series), hits give low values 1.01 | locus YJL187C, strain SWE1, hits give low values 0.999 | locus YJR043C, strain POL32, hits give low values 1.01 | locus YJR066W, strain TOR1, hits give low values 0.959 | locus YKL009W, strain mrt4, hits give low values 0.954 | locus YKL068W, hits give low values 0.98 | locus YKL085W, strain MDH1 (second series), hits give low values 0.981 | locus YKL085W, strain MDH1, hits give low values 0.981 | locus YKL160W, strain elf1, hits give low values 0.987 | locus YKL190W, strain CNB1, hits give low values 0.985 | locus YKR001C, strain vps1, hits give low values 0.975 | locus YKR026C, strain gcn3, hits give low values 1 | locus YKR091W, strain srl3, hits give low values 1 | locus YLL001W, strain dnm1, hits give low values 0.967 | locus YLL026W, hits give low values 0.997 | locus YLL041C, strain sdh2, hits give low values 0.998 | locus YLR027C, strain aat2, hits give low values 1 | locus YLR039C, strain RIC1, hits give low values 0.987 | locus YLR058C, strain SHM2, hits give low values 0.991 | locus YLR102C, strain apc9, hits give low values 0.957 | locus YLR113W, strain HOG1, hits give low values 1.02 | locus YLR221C, strain rsa3, hits give low values 0.995 | locus YLR258W, strain gsy2, hits give low values 0.998 | locus YLR262C, strain YPT6 (second series), hits give low values 0.998 | locus YLR262C, strain YPT6, hits give low values 1 | locus YLR268W, strain sec22, hits give low values 0.963 | locus YLR320W, strain mms22, hits give low values 0.992 | locus YLR330W, strain CHS5, hits give low values 0.979 | locus YLR342W, strain FKS1 (second series), hits give low values 1.01 | locus YLR342W, strain FKS1, hits give low values 0.995 | locus YLR357W, strain rsc2, hits give low values 1.01 | locus YLR370C, strain arc18, hits give low values 0.994 | locus YLR371W, strain rom2, hits give low values 0.98 | locus YLR384C, strain iki3, hits give low values 1.01 | locus YLR418C, strain cdc73, hits give low values 1.04 | locus YML016C, strain PPZ1, hits give low values 0.989 | locus YML032C, strain rad52, hits give low values 0.985 | locus YML120C, strain ndi1, hits give low values 0.995 | locus YML124C, strain tub3, hits give low values 0.991 | locus YMR058W, strain fet3, hits give low values 1 | locus YMR078C, strain ctf18, hits give low values 0.982 | locus YMR125W, strain sto1, hits give low values 0.993 | locus YMR129W, hits give low values 1 | locus YMR205C, strain PFK2, hits give low values 0.992 | locus YMR223W, strain ubp8, hits give low values 0.998 | locus YMR231W, strain pep5, hits give low values 1 | locus YMR263W, strain SAP30, hits give low values 0.995 | locus YMR307W, strain GAS1, hits give low values 1.19 | locus YNL067W, strain RPL9B, hits give low values 1.02 | locus YNL071W, strain lat1, hits give low values 1 | locus YNL153C, strain GIM3, hits give low values 1.03 | locus YNL183C, strain NPR1, hits give low values 0.947 | locus YNL209W, strain ssb2, hits give low values 0.998 | locus YNL233W, strain BNI4, hits give low values 1.03 | locus YNL248C, strain rpa49, hits give low values 0.994 | locus YNL250W, strain rad50, hits give low values 0.981 | locus YNL271C, strain bni1, hits give low values 0.997 | locus YNL298W, strain CLA4, hits give low values 0.989 | locus YNL307C, strain MCK1, hits give low values 0.98 | locus YNL322C, strain KRE1 (second series), hits give low values 0.998 | locus YNL322C, strain KRE1, hits give low values 0.987 | locus YNR049C, strain mso1, hits give low values 0.999 | locus YNR052C, strain pop2, hits give low values 0.994 | locus YOL012C, strain htz1 0.994 | locus YOL147C, strain pex11, hits give low values 0.985 | locus YOR001W, strain rrp6, hits give low values 0.984 | locus YOR061W, strain CKA2, hits give low values 0.99 | locus YOR069W, strain VPS5, hits give low values 0.981 | locus YOR070C, strain gyp1, hits give low values 0.996 | locus YOR080W, strain dia2, hits give low values 1 | locus YOR083W, strain WHI5, hits give low values 0.985 | locus YOR106W, strain vam3, hits give low values 1.02 | locus YOR136W, strain idh2, hits give low values 0.987 | locus YOR144C, strain elg1, hits give low values 0.987 | locus YOR184W, strain ser1, hits give low values 0.963 | locus YOR231W, strain MKK1, hits give low values 1.03 | locus YOR265W, strain rbl2, hits give low values 1.01 | locus YOR270C, strain vph1, hits give low values 0.99 | locus YOR290C, strain snf2, hits give low values 1.02 | locus YOR316C, strain cot1, hits give low values 0.988 | locus YPL051W, strain arl3, hits give low values 0.997 | locus YPL078C, strain atp4, hits give low values 0.996 | locus YPL106C, strain sse1, hits give low values 0.963 | locus YPL240C, strain hsp82, hits give low values 0.985 | locus YPL256C, strain CLN2, hits give low values 1.02 | locus YPR119W, strain clb2, hits give low values 0.976 | locus YPR141C, strain kar3, hits give low values 0.979 | locus YPR163C, strain tif3, hits give low values 0.993 | locus YPR167C, strain met16, hits give low values 0.97 | strain wtn01, hits give low values 0.971
